# ± gives the standard deviation of the averaged measurements.
# System: AEK1 (Tb927.3.2440)
# Assay: percent reduction in TR-FRET probe signal relative to DMSO control; higher = stronger displacement of ATP-site probe (binding)
# Settings: 1 µM; incubation time 1 h
row,SMILES,percent reduction in TR-FRET probe signal [%]
1,COc1cc(N2CCC(N3CCN(C)CC3)CC2)ccc1Nc1ncnc(Nc2ccccc2S(=O)(=O)C(C)C)n1,-6.14 ± 6.2
2,C=CC(=O)Nc1cccc(Oc2nc(Nc3ccc(N4CCN(C)CC4)cc3)nc3ccsc23)c1,-10.3 ± 4.1
3,Cc1ccccc1-n1c(Cn2nc(-c3cccc(O)c3)c3c(N)ncnc32)nc2cccc(C)c2c1=O,1.94 ± 11
4,O=C(NOCC(O)CO)c1cc(Br)c(F)c(F)c1Nc1ccc(I)cc1F (stereo unspecified),-4.38 ± 12
5,CO[C@H]1CC[C@H](N2C(=O)CNc3ncc(-c4ccc(C(C)(C)O)nc4)nc32)CC1,-4.45 ± 1.6
6,CC(C)(C)Cn1c(N)nc2ccc(-c3[nH]c(C(C)(C)C)nc3-c3ccc(F)cc3)nc21.CS(=O)(=O)O.CS(=O)(=O)O,-14.9 ± 5.8

# Reference: the supplement of paper PMC10720658
